Values without a mark were called inactive. No rule for the calls is given here.

The target of this assay is Pantothenate synthetase (Mycobacterium tuberculosis (strain ATCC 25618 / H37Rv)) (UniProt P9WIL5). Description: Coupled enzyme confirmation of inhibitors against recombinant Mtb PanC (AID 375).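 Also: 0% = full reaction with vehicle and 100% = no enzyme background.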 The settings on record: coupled enzyme assay; at 10 µM, stronger effect = higher value.
Chain of Pantothenate synthetase (Mycobacterium tuberculosis (strain ATCC 25618 / H37Rv)) (P9WIL5 whole entry, looked up): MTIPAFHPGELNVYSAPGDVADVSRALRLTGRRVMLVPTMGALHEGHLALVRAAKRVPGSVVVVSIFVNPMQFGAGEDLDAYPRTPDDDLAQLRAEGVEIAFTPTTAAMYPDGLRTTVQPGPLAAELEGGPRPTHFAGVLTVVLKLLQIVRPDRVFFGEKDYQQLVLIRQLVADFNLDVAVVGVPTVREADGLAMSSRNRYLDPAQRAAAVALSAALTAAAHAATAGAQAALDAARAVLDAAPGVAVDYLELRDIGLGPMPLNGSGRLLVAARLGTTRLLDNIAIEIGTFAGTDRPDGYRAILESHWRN
In general, inhibition refers to how much of the control response was suppressed. In the case of `COc1ccc(C2CC(c3cccc(C)c3)n3ncnc3N2)cc1` (stereo not given), the inhibition was 0%.

`Cc1ccc(S(=O)(=O)N(CC(=O)N2CCC(C(N)=O)CC2)Cc2ccc(F)cc2)cc1`: the inhibition is 0%.

Take `CSc1nc(N2CCOCC2)c2c(c1C#N)CCCCC2`: the inhibition is 0%.

With `COc1ccc(OC)c(Nc2nc(-c3cccs3)cs2)c1`, the inhibition is 0%.

Take `CC(C)C1N=C2c3ccccc3N=C(SCC(=O)NCCc3ccc(S(N)(=O)=O)cc3)N2C1=O` (stereo not given): the inhibition was 0%.

Turning to `CC1Cc2nc(SCC(=O)Nc3ccc4c(c3)OCO4)n(-c3ccc(F)cc3)c(=O)c2S1` (stereo not given), the inhibition was 0%.

As for `CN(CC(=O)O)S(=O)(=O)c1cc(Cl)ccc1Cl`, the inhibition was 1%.

Regarding `CCC(CC)n1[nH]c(=O)c2c(C)cc(C)nc21`, the inhibition is 3%.

Regarding `CC(=O)C1=C(C)NC(C)=C(C(C)=O)C1c1cccs1`, the inhibition was 0%.

`O=C(OCCN(CCOC(=O)c1ccncc1)S(=O)(=O)c1cccs1)c1ccncc1`: the inhibition was 0%.

With `CCn1cc(C(=O)NCCCOC)c(=O)c2cc(S(=O)(=O)N(C)C3CCCCC3)ccc21`, the inhibition was 2%.

For the molecule `CC(=O)Nc1cccc(NC(=O)CSc2nn3c(=O)c(C)nnc3s2)c1`, the inhibition was 2%.

Regarding `O=C(CN1C(=O)COc2ccccc21)NCCN1CCc2ccccc2C1`, the inhibition was 7%.

For the molecule `COc1cc(NC(=O)NC(C)(C(F)(F)F)C(F)(F)F)cc(OC)c1OC`, the inhibition is 0%.

As for `CCc1nnc(SCc2cn3c(C)cc(C)nc3n2)n1N`, the inhibition was 0%.

On to `Cc1cc(NC(=O)CSc2ccc3nnc(-c4cccc(F)c4)n3n2)no1`, for which the inhibition is 0%.

As to `c1nc(NCC2CCCO2)c2[nH]cnc2n1` (stereo not given), the inhibition is 0%.

As for `c1ccc(OCCCn2nnc(-c3ccncc3)n2)cc1`, the inhibition was 3%.

`CCOC(=O)N1CCC(NC(=O)Cn2ncc3c4ccccc4n(C)c3c2=O)CC1`: the inhibition was 5%.

In the case of `CNC(=O)c1ccc2nc(NC(C)=O)sc2c1`, the inhibition was 0%.

Consider `O=C(NCc1cccnc1)c1ccc(Cl)c(Cl)c1`, for which the inhibition was 0%.

Turning to `CC1CCC(NC(=O)C2CCN(c3cnccn3)CC2)CC1` (stereo not given), the inhibition was 0%.

Consider `Cc1ccccc1NC(=O)CSc1nc(N)c(C#N)c(-c2cccs2)c1C#N`, for which the inhibition is 0%.

For the molecule `CCOC(=O)CN1CC23C=CC(O2)C(C(=O)NC2CCCC2)C3C1=O` (stereo not given), the inhibition is 3%.

For the molecule `Nn1c(SCC(=O)Nc2ccc(S(=O)(=O)N3CCCC3)cc2)nnc1C(F)(F)F`, the inhibition was 0%.

Take `COc1ccc(OCCC(=O)NCc2ccccc2)cc1`: the inhibition is 0%.

For the molecule `CCOC(=O)NC(c1ccccc1)C1CCCCC1=O` (stereo not given), the inhibition was 0%.

As to `Cn1nnnc1SCC(=O)N1CCN(c2cccc(Cl)c2)CC1`, the inhibition was 2%.

As to `COc1ccccc1-c1nnc(SCC(=O)N2CC(C)CC(C)C2)o1` (stereo not given), the inhibition is 4%.

Consider `CC1CN=C(N(C(=O)Nc2ccccc2)c2ccc(S(=O)(=O)N3CCOCC3)cc2)S1` (stereo not given), for which the inhibition is 0%.

Take `COc1ccc(NC(=O)Nc2ccc(N3CCCC3=O)cc2)cc1OC`: the inhibition is 0%.

Turning to `CCc1nc(NCCCN2CCOCC2)c2oc3ccccc3c2n1`, the inhibition is 2%.

For `Cc1cc(NC(=O)c2ccc3nc(-c4ccccc4)c(-c4ccccc4)nc3c2)no1`, the inhibition is 0%.

On to `COc1ccc(NC(=O)CC2Oc3ccccc3NC2=O)cc1` (stereo not given), for which the inhibition is 0%.

`O=C(NCc1cccs1)C(Cc1ccccc1)n1cccc1` (stereo not given): the inhibition is 0%.

For `CCn1cc(/C=C(/C#N)S(=O)(=O)c2ccccc2)cn1`, the inhibition was 2%.

Consider `COC(=O)CCC(=O)Nc1ccc(OC)cc1`, for which the inhibition is 0%.

In the case of `CCC1(CC)NC(=O)NC1=O`, the inhibition is 0%.

Turning to `CCCn1nnc(NCc2ccc(OCc3cccs3)c(OC)c2)n1`, the inhibition was 0%.

`COc1cc2c(cc1OC)C(/C(C#N)=N\O)=NC(C)(C)C2`: the inhibition is 2%.

Values taken from PubChem BioAssay.
